As usually defined, the AC50 is the concentration giving half of the maximal activity seen.

Records with an inconclusive call do not appear. The source made the active and inactive calls. The calls were made as follows: active = hit-call score of the fitted dose curve at least 0.9, where 1 is the maximum; inconclusive = response in the unintended direction; inactive = score below 0.9.

Read-out in the experiment: glucuronosyltransferase (UGT1A1), UGT1A1 (gene 54658)
Description: CLD_UGT1A1_24hr: CellzDirect (CLD) Gene Expression Assay for glucuronosyltransferase (UGT1A1) at 24 hours (AID 2283696). On the procedure: CLD_24hr is a cell-based, multiplexed-readout assay that uses hepatocyte, a human liver primary cell, with measurements taken at 24 hours after chemical dosing in a 96-well plate.CLD_UGT1A1_24hr is one of 16 assay component(s) measured or calculated from the CLD_24hr assay. It is designed to make measurements of mRNA induction, a form of inducible reporter, as detected with chemiluminescence signals by Quantitative Nuclease Protection Assay (qNPA) technology.Data from the assay component CLD_UGT1A1_24hr was analyzed at the endpoint, CLD_UGT1A1_24hr, in the positive analysis fitting direction relative to DMSO as the negative control and baseline of activity. Using a type of inducible reporter, gain-of-signal activity can be used to understand changes in the reporter gene as they relate to the gene UGT1A1. Furthermore, this assay endpoint can be referred to as a primary readout. To generalize the intended target to other relatable targets, this assay endpoint is annotated to the transferase intended target family, where subfamily is glucuronosyltransferase.
Human hepatocyte cultures were treated daily for two consecutive days with fresh dosing solutions containing appropriate concentrations of the 320 ToxCast chemicals (chemical identities were blinded to CellzDirect and other ToxCast collaborators), vehicle control (0.2% DMSO), and positive control inducers as summarized in Table 1. Due to the large number of treatment groups and chemicals examined, the ToxCast chemicals were divided into two groups (spanning two independent cultures of hepatocytes from separate donor preparations (Hu778: ToxCast plates 1 and 2; Hu776: ToxCast plates 3 and 4). Each preparation of human hepatocyte cultures was treated with respective vehicle control, medium only control, set of six positive controls/reference chemicals for the five hepatic receptor pathways, and a subset of eight of the ToxCast chemicals (indoxacarb, pyrithiobac-sodium, norflurazon, cyhalofop-butyl, methomyl, thiram, acetochlor, and propiconazole). These replicate data, coupled with internal replicates designed within the blinded ToxCast chemical library, provided additional data to evaluate interindividual differences between hepatocyte preparations and their potential impact on chemical profiles.Cell morphology and integrity were evaluated using phase-contrast microscopy as an indicator of hepatocyte cell health (Tyson & Green, 1987). Cultures for each treatment group (i.e., media, vehicle [0.2% DMSO], positive control inducers [multiple concentrations], and the ToxCast chemicals [multiple concentrations]) were observed and cell morphology was assessed relative to vehicle control cultures at each harvest time point (0, 6, 24, or 48 h). […] Images were evaluated at the conclusion of the study to assess changes in cell integrity and account for the effects of chemical exposure on uncharacteristic changes in concentration-dependent gene expression profiles. The results from these determinations of apparent cytotoxicity were annotated (yes/no) alongside the corresponding qNPA data for reference.At the conclusion of each treatment period, hepatocyte cultures (96-well) were washed with 1 volume of HBSS, lysed by addition of 25 ul ArrayPlate lysis buffer (HTG, Tucson, AZ), and 70 ul/well of Denaturation Oil, denatured by incubation at 95C for 10 min, and frozen at approximately -70C until analysis by nuclease protection assay (qNPA) (Roberts et al., 2007). For qNPA analysis, cell lysates were thawed at 50C for approximately 30 min, qNPA probes were added, and samples were incubated at 95C for 10 min to begin the detection process by denaturing the target RNA, dissociating the duplexes and secondary structure hybridization. At the conclusion of the hybridization period, S1 nuclease reagent was added to each sample to digest all nonprotected nucleotides at 50C for 60-90 min. […]
On to `OB(O)O`, for which the call was inactive.
With `CC1(C)C(C=C(Cl)Cl)C1C(=O)OCc1cccc(Oc2ccccc2)c1` (stereo not given), the outcome was inactive.
With `CCOC(=O)[C@H](C)Oc1ccc(Oc2nc3ccc(Cl)cc3o2)cc1`, the compound was called inactive.
`CCOC(=O)COc1cc(-n2ncc(C(F)(F)F)c(C)c2=O)c(F)cc1Cl`: the call was inactive.
As for `COC(=O)c1ccc(I)cc1S(=O)(=O)NC(=O)Nc1nc(C)nc(OC)n1`, the call was inactive.
Turning to `CCOC(=O)C(C)Oc1ccc(Oc2nc3ccc(Cl)cc3o2)cc1` (stereo not given), the call was inactive.
For the compound `N#CSCSc1nc2ccccc2s1`, the compound was called inactive.
The same measure, in the same setting: the same measure for `CCCCCCC(C)OC(=O)COc1nc(F)c(Cl)c(N)c1Cl` (stereo not given): “inactive”; for `COC(=O)c1cccc(C)c1S(=O)(=O)NC(=O)Nc1nc(OCC(F)(F)F)nc(N(C)C)n1`: “inactive”.
The same measure, in the same setting: for `Cc1nn(C)c(Oc2ccccc2)c1C=NOCc1ccc(C(=O)OC(C)(C)C)cc1` the value was “inactive”; for `C#CCOC(=O)[C@@H](C)Oc1ccc(Oc2ncc(Cl)cc2F)cc1`, “inactive”; for `COc1nc(C)nc(NC(=O)NS(=O)(=O)c2ccccc2OCCCl)n1`, “inactive”.
Regarding `COC(=O)c1ccc(CNS(C)(=O)=O)cc1S(=O)(=O)NC(=O)Nc1nc(OC)cc(OC)n1`, the outcome was inactive.
Still for that read-out and setting: for `CCCN(CCC)C(=O)SCC` the value was “inactive”.
`CCCCOC(=O)[C@@H](C)Oc1ccc(Oc2ccc(C(F)(F)F)cn2)cc1`: the result was inactive.
Turning to `CCOC(=O)C(C)Oc1ccc(Oc2cnc3cc(Cl)ccc3n2)cc1` (stereo not given), the compound was classed as inactive.
With `COC(=O)c1ccccc1C(=O)O`, the compound was called inactive.
For the compound `CCN(CC)C(=O)c1cccc(C)c1`, the call was inactive.
On the same count and under the same terms, for `CCCCCOC(=O)COc1cc(N2C(=O)C3=C(CCCC3)C2=O)c(F)cc1Cl` the value was “inactive”.
As for `COC(=O)CSc1cc(N=c2sc(=O)n3n2CCCC3)c(F)cc1Cl`, the AC50 was 3.17 µM (active).
Turning to `CC(C)(c1ccc(O)cc1)c1ccc(O)cc1`, the compound was called inactive.
As for `CCCN(CCC)c1c([N+](=O)[O-])cc(C(F)(F)F)c(N)c1[N+](=O)[O-]`, the AC50 is 8.82 µM (active).
Consider `CN(C)C(=O)Nc1ccc(Cl)c(Cl)c1`, for which the result was inactive.
On to `COC(=O)c1c(Cl)nn(C)c1S(=O)(=O)NC(=O)Nc1nc(OC)cc(OC)n1`, for which the result was inactive.
As to `O=C(O)C1(C(=O)Nc2ccc(Cl)cc2Cl)CC1`, the AC50 was 20 µM (active).
For the compound `CCOC(=O)NCCOc1ccc(Oc2ccccc2)cc1`, the compound was classed as inactive.
On to `CCCCOCCOCCOCc1cc2c(cc1CCC)OCO2`, for which the compound was classed as inactive.
On the same count and under the same terms, the same measure for `CCCOC(=O)NCCCN(C)C`: “inactive”; for `c1ccc(Nc2ccccc2)cc1`: “inactive”.
As for `CCSC(=O)N(CC(C)C)CC(C)C`, the compound was called inactive.
On the same count and under the same terms, for `CCNc1nc(N)nc(Cl)n1` the value was “inactive”.
The same measure, in the same setting: for `CCC(C)OC(=O)N1CCCCC1CCO` (stereo not given) the value was “inactive”.
Same read-out and setting: for `CC(C)(C)[C@@H](O)[C@@H](Cc1ccc(Cl)cc1)n1cncn1` the value was “inactive”.
On to `C=CCOC(Cn1ccnc1)c1ccc(Cl)cc1Cl` (stereo not given), for which the outcome was inactive.
`CCCCC(CC)COC(=O)c1ccccc1C(=O)O` (stereo not given): the call was inactive.
Still for that read-out and setting: for `CSC(=O)c1cccc2nnsc12` the value was “inactive”.
On the same count and under the same terms, the same measure for `COC(=O)c1ccccc1S(=O)(=O)NC(=O)Nc1nc(OC(F)F)cc(OC(F)F)n1`: “inactive”; for `CCC(O)=C1C(=O)CC(C(=O)O)CC1=O` (stereo not given): “inactive”.
As for `Oc1ccc(C(c2ccc(O)cc2)C(Cl)(Cl)Cl)cc1`, the call was inactive.
In the case of `CCCCOC(=O)C(C)Oc1ccc(Oc2ccc(C(F)(F)F)cn2)cc1` (stereo not given), the AC50 is 20 µM (active).

The values are drawn from PubChem BioAssay (EPA / NIEHS).
